Results on six compounds are retold here after PubChem BioAssay (NCATS).

Assay [1] is described as follows: Cell Viability - BJ (AID 421; calls by dose curve;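 further: potency means the concentration at half of the fitted maximal effect; cells exposed to compound for 40 hours at 37 °C before readout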). The conditions noted are these: BJ fibroblast viability, qHTS. A digest of the protocol:
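Cytotoxicity in human BJ foreskin fibroblasts is scored as loss of cellular ATP after a 40-hour exposure, measured by luciferase luminescence. Controls are DMSO and 100 uM tamoxifen.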
On the technique in general: qHTS replaces the single test concentration by a dilution series.

A short description of assay [2]: Cell Viability - HepG2 (AID 433; calls by dose curve;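 further: potency means the concentration at half of the fitted maximal effect; cells exposed to compound for 40 hours; potency for ATP loss meaning cytotoxicity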). The conditions noted are these: qHTS. In short, it runs like this: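 ATP luminescence (CellTiter-Glo) after 40 h compound exposure, 37 °C, HepG2, 1500 cells/well, complete medium. Normalized: DMSO = basal, 100 uM tamoxifen = 100% inhibition. AC50 via standard Hill equation.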
Assay [3] is described as follows: Cell Viability - Mesenchymal (AID 546).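 Further: cells exposed to compound for 40 hours before reading.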 Conditions: mesenchymal cells viability, qHTS; activity change, negative = cytotoxicity: at 91.7 µM (top of the series). A digest of the protocol:
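Human kidney mesenchymal cells from normal renal glomeruli, 1000 cells/well, rested 5 hr at 37 °C, then treated 40 hr at 37 °C in complete medium. Cellular ATP read by CellTiter-Glo luminescence; AC50 from Hill-equation fits.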

A short description of assay [4]: Cellular Toxicity (caspase-3) Jurkat (AID 655).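 Further: cells exposed to compound for 16 h at 37 °C before reading.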 Conditions: Jurkat caspase-3 activation, luminescence; caspase-3 activation: at 92.2 µM (top of the series), DMSO = 0%, tamoxifen = 100%. In short, it runs like this: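 Luminescent caspase-3/7 readout (aminoluciferin substrate cleavage) in human T-cell leukemia Jurkat cells after 16 hr compound exposure. Concentration-response normalized to DMSO and 100 uM tamoxifen; AC50 by standard Hill equation.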

A short description of assay [5]: Cell Viability - LYMP2-003 (AID 965).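 Further: cells exposed to compounds for 24 h before reading; 0% = DMSO only and full effect = 92 µM tetraoctylammonium bromide; nearly all actives have a fitted effect of over 50% in size.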 Conditions: LYMP2-003 lymphoblastoid cell viability; series mostly up to 92.2 µM. In short, it runs like this: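 CellTiter-Glo luminescence (cellular ATP) after 24 h compound exposure at 37 C in complete medium; 2500 cells/well, 5 h settling beforehand. Concentration-response fitted to standard Hill equation for AC50. Tetraoctylammonium bromide served as positive control.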

Assay [6] can be described thus: Cell Viability - LYMP2-011 (AID 969).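 Further: 0% = DMSO only and full inhibition = 92 µM tetraoctylammonium bromide; nearly all actives have a fitted effect of over 60% in size.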 Conditions: LYMP2-011 lymphoblastoid cells viability; series mostly up to 92.2 µM. A digest of the protocol: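 Acute toxicity is scored as a concentration-dependent drop in intracellular ATP of a human lymphoblastoid line after 24 hr treatment. Values are AC50s modeled with the Hill equation.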
The nature of assay [7]: Cell Viability - LYMP2-021 (AID 974).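 Further: compound exposure lasts 24 hours at 37 °C; on the % scale 0 is the no-effect control and ±100 the full control effect; nearly all actives have a fitted effect of over 55% in size.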 Conditions: LYMP2-021 lymphoblastoid cells viability; series mostly up to 92.2 µM. In short, it runs like this: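 Concentration-response cytotoxicity in a human lymphoblastoid line: 24 hr treatment at 37 C in complete culture medium, tetraoctylammonium bromide as positive control, luminescent ATP quantitation as viability measure.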
A short description of assay [8]: Cell Viability - LYMP2-023 (AID 975).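 Further: cellular ATP measured by luciferase luminescence as viability proxy; plate controls were DMSO only for no effect and 92 µM tetraoctylammonium bromide control for full effect; nearly all actives have a fitted effect of over 55% in size.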 Conditions: LYMP2-023 lymphoblastoid cell viability; series mostly up to 92.2 µM. In short, it runs like this:
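Concentration-dependent drop in intracellular ATP measures acute cytotoxicity in a human lymphoblastoid line treated for 24 hours in complete culture medium. AC50 values are taken from Hill-equation fits of qHTS data.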

A short description of assay [9]: Cell Viability - LYMP2-025 (AID 976).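 Further: plate controls were DMSO only for no effect and tetraoctylammonium bromide control for full effect.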 The conditions noted are these: LYMP2-025 lymphoblastoid cell viability; series mostly up to 92.2 µM. In short, it runs like this:
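In qHTS format, LYMP2-025 lymphoblastoid cells in complete culture medium received compound for 24 hr; ATP-based CellTiter-Glo signal gave viability, with AC50 derived by Hill equation.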

Assay [10] can be described thus: Cell Viability - LYMP2-002 (AID 977).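 Further: plate controls were DMSO only for no effect and 92 µM tetraoctylammonium bromide for full effect.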 Conditions: LYMP2-002 lymphoblastoid cell viability, qHTS; series mostly up to 92.2 µM. A digest of the protocol:
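Human lymphoblastoid LYMP2-002 cells, 2500 per well, exposed to compounds for 24 h at 37 C in complete medium; viability read as intracellular ATP by CellTiter-Glo luminescence, AC50 from Hill fits.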

A short description of assay [11]: Cell Viability - LYMP2-008 (AID 980). Further: on the % scale 0 is the no-effect control and ±100 the full control effect; nearly all actives have a fitted effect of over 60% in size. The conditions noted are these: LYMP2-008 lymphoblastoid cell viability, qHTS; series mostly up to 92.2 µM. In short, it runs like this: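 Acute cytotoxicity is scored as concentration-dependent loss of cellular ATP in a human lymphoblastoid line after 24 hr treatment at 37 C. ATP is quantified by luciferase luminescence.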

Assay [12] is described as follows: Cell Viability - LYMP2-014 (AID 983).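 Further: plate controls were DMSO only for no effect and 92 µM tetraoctylammonium bromide for full effect; nearly all actives have a fitted effect of over 50% in size.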 The conditions noted are these: LYMP2-014 lymphoblastoid cells, viability qHTS; series mostly up to 92.2 µM. In short, it runs like this: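 Decrease in intracellular ATP after 24 hr treatment at 37 C, measured by luciferase luminescence, indicated cytotoxicity. Concentration-response data were fitted with the standard Hill equation to give AC50.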

Assay [13] is described as follows: Cell Viability - LYMP2-016 (AID 984). Further: on the % scale 0 is the no-effect control and ±100 the full control effect; nearly all actives have a fitted effect of over 55% in size. The conditions noted are these: LYMP2-016 lymphoblastoid cell viability, qHTS; series mostly up to 92.2 µM. In short, it runs like this: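 qHTS, 1536-well: 2500 LYMP2-016 cells/well, 5 hr 37 C, compound added, 24 hr 37 C, CellTiter-Glo 30 min RT, luminescence. Tetraoctylammonium bromide positive control. AC50 via Hill fit.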

A short description of assay [14]: Cell Viability - LYMP2-018 (AID 985).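 Further: compound exposure lasted 24 hr at 37 °C; plate controls were DMSO only for no effect and tetraoctylammonium bromide at 92 µM for full effect; nearly all actives have a fitted effect of over 50% in size.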 Conditions: LYMP2-018 lymphoblastoid cells, viability (qHTS); series mostly up to 92.2 µM. In short, it runs like this:
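Acute cytotoxicity is scored as a concentration-dependent drop in intracellular ATP after 24 hr exposure of the lymphoblastoid line in complete culture medium, measured by luciferase luminescence. Potency is expressed as AC50 from Hill modelling.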

A short description of assay [15]: Cell Viability - LYMP2-022 (AID 987).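 Further: 0% = DMSO alone and full effect = tetraoctylammonium bromide at 92 µM; nearly all actives have a fitted effect of over 55% in size.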 The conditions noted are these: LYMP2-022 lymphoblastoid cell viability; series mostly up to 92.2 µM. In short, it runs like this:
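Acute toxicity in a human lymphoblastoid line is scored as decreased intracellular ATP after 24 hr compound treatment at 37 C. ATP is measured by CellTiter-Glo luminescence; curves are fitted with the Hill equation to give AC50.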

A short description of assay [16]: Cell Viability - LYMP2-024 (AID 988).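 Further: plate controls were DMSO only for no effect and 92 µM tetraoctylammonium bromide for full effect; nearly all actives have a fitted effect of over 60% in size.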 The conditions noted are these: LYMP2-024 lymphoblastoid cell viability; series mostly up to 92.2 µM. In short, it runs like this: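 Acute toxicity is measured as concentration-dependent loss of intracellular ATP in a human lymphoblastoid line treated 24 hours at 37 C. Luciferase luminescence quantifies ATP; AC50 values come from standard Hill-equation modelling.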

The nature of assay [17]: Cell Viability - LYMP2-026 (AID 989). Further: on the % scale 0 is the no-effect control and ±100 the full control effect; nearly all actives have a fitted effect of over 50% in size. The conditions noted are these: LYMP2-026 lymphoblastoid cell viability, qHTS; series mostly up to 92.2 µM. A digest of the protocol:
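Concentration-dependent loss of intracellular ATP in human lymphoblastoid cells after 24 hr at 37 C, quantified by luciferase luminescence. AC50 derived from standard Hill equation.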

The nature of assay [18]: qHTS assay for small molecule antagonists of retinoid X receptor alpha signaling (AID 588546; active means well fitted inhibition curve with a large enough effect in the signal ratio, with a control signal flat, not every such curve was filed as active; the % refers to the signal ratio;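 further: cells stimulated with 9-cis-retinoic acid as agonist; on the % scale 0 is the no-effect control and ±100 the full control effect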). The conditions noted are these: HEK293T RXRa-UAS-bla, beta-lactamase ratio, antagonist mode; measured here: W530 green channel, cytotoxicity proxy. In short, it runs like this: (§1)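 Beta-lactamase reporter inhibition, read as CCF4 fluorescence ratio (ex 405, em 460/530 nm) after 2 h at RT. HEK293T UAS-bla cells, 2500/well, were stimulated with 9-cis-RA at 500 or 100 nM final alongside test compound for 18 h at 37 C.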

Assay [19] addresses Retinoic acid receptor RXR-alpha (Homo sapiens) (UniProt P19793). The assay is described as above. The conditions noted are these: HEK293T RXRa-UAS-bla, beta-lactamase ratio, antagonist mode. A digest of the protocol:
as §1

Assay [20] can be described thus: qHTS assay for environmental chemicals that activate the Aryl hydrocarbon Receptor (AhR) signaling pathway (AID 651777). Further: % of control where 0% means no effect; nearly all actives have a fitted effect of over 15% in size. Conditions: 1A2-DRE human hepatoma cells, luciferase, 24 h; activation: stronger effect = higher value. In short, it runs like this: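 AhR activation is scored as a rise in luciferase from a stable DRE–CYP1A2 promoter construct in human hepatoma cells. Treatment lasts 24 hr at 37 C; detection uses One-Glo after 30 min at room temperature.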

Molecules are shown by their SMILES. “And” between values parts separate entries of the source, which are not always exact repeats. Equal entries are not always repeated. Records with an inconclusive call do not appear. The source made the active and inactive calls. Unless noted, the call rests on the fitted dose curve; in most records, active means well fitted curve in the direction sought with a large enough effect; inconclusive means small, poorly fitted or top-dose-only effect, or another doubt; inactive means no such curve, though single readings can be large; an effect the other way counts as inactive or inconclusive.

Chain of Retinoic acid receptor RXR-alpha (Homo sapiens) (P19793 whole entry, looked up): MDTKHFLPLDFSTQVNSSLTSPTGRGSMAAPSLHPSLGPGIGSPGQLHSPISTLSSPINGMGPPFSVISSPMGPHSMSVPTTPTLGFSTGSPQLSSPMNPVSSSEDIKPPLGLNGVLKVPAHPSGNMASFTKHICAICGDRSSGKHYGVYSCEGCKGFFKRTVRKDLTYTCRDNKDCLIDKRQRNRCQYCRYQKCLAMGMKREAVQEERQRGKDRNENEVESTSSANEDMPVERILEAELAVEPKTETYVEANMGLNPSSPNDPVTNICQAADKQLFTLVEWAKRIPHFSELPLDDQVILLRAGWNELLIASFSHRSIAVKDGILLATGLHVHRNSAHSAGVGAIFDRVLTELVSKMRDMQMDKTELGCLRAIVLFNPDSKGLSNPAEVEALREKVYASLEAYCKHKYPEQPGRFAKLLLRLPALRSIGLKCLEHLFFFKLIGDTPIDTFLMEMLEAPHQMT

As to `Oc1c(Cl)cc(Cl)c(Cl)c1Cl`, the Potency in assay [1] and in assay [2] was > 92 µM (inactive) throughout. The Potency result in [3], in [5], in assay [6], in assay [7], in assay [8] and in assay [9] was “inactive” each time. The Potency result in assay [10], in assay [11], in [12], in assay [13], in [14] and in assay [15] was “inactive” throughout. Also, the Potency entry in assay [16] and in [17] was “inactive” throughout. Moreover, the caspase-3 activation in [4] is 91.2% (active). Besides, the max response in assay [18] was -1.63% and -16.2%; in [19], 4.04% (inactive) and 5.02% (inactive). Also, in assay [20], the activation was -0.427% (inactive).
With `Cc1ccc(N)cc1[N+](=O)[O-]`, the Potency in assay [1] and in assay [2] was > 92 µM (inactive) in each case. For the same compound, the Potency result in assay [3], in assay [4], in [5], in assay [6], in assay [7] and in assay [8] was “inactive” throughout. Besides, the Potency entry in assay [9], in [10], in assay [11], in [12], in assay [13] and in assay [14] was “inactive” in each case. Besides, the Potency entry in assay [15], in assay [16] and in assay [17] was “inactive” each time. Besides, the values for the max response in assay [18] and in assay [19] were -2.06% and -2.5% (inactive), respectively. Further, the activation in [20] was 0.886% (inactive).
For `Cc1ccc2ccc3cccc4ccc1c2c34`, the Potency in assay [1] and in [2] was > 92 µM (inactive) throughout. Further, the Potency entry in assay [3], in assay [4], in assay [5], in [6], in assay [7] and in assay [8] was “inactive” each time. Besides, the Potency result in assay [9], in assay [10], in assay [11], in assay [12], in assay [13] and in [14] was “inactive” each time. Besides, the Potency entry in assay [15], in assay [16] and in assay [17] was “inactive” throughout. The max response was -6.82% in [18] and -1.11% (inactive) in assay [19]. The activation in assay [20] was 5.12% (inactive).
For the compound `Cc1c(N)cccc1Cl`, the Potency in [1] and in [2] was > 92 µM (inactive) each time. In addition, the Potency entry in assay [3], in assay [4], in assay [5], in assay [6], in assay [7] and in [8] was “inactive” throughout. Moreover, the Potency entry in assay [9], in [10], in [11], in [12], in assay [13] and in assay [14] was “inactive” in each case. The Potency entry in [15], in assay [16] and in assay [17] was “inactive” throughout. The values for the max response in [18] and in assay [19] were 0.883% and 1.61% (inactive), respectively. In addition, in assay [20], the activation is -0.26% (inactive).
For `Cc1cccnc1`, the Potency in assay [1] and in assay [2] was > 92 µM (inactive) in each case. Further, the Potency entry in assay [3], in assay [4], in assay [5], in [6], in [7] and in assay [8] was “inactive” in each case. In addition, the Potency entry in [9], in [10], in assay [11], in assay [12], in assay [13] and in [14] was “inactive” in each case. Further, the Potency entry in [15], in assay [16] and in assay [17] was “inactive” in each case. For the same compound, the results for the max response in assay [18] and in assay [19] were -1.12% and 7.72% (inactive), respectively. In addition, the activation in assay [20] was 0.348% (inactive).
In the case of `CCNC(=S)NCC`, the Potency in assay [1] and in [2] was > 92 µM (inactive) throughout. Moreover, the Potency entry in assay [3], in assay [4], in [5], in [6], in assay [7] and in [8] was “inactive” in each case. Moreover, the Potency entry in assay [9], in [10], in assay [11], in assay [12], in assay [13] and in assay [14] was “inactive” in each case. Moreover, the Potency entry in assay [15], in assay [16] and in assay [17] was “inactive” each time. For the same compound, the max response in assay [18] was -3.33%; in assay [19] it was 14.7% (inactive). The activation in assay [20] was 1.67% (inactive).
